The record followed here is the supplement of paper PMC5641865, “A screen for kinase inhibitors identifies antimicrobial imidazopyridine aminofurazans as specific inhibitors of the Listeria monocytogenes PASTA kinase PrkA” (The Journal of Biological Chemistry, 2017).

Each structure is given as a SMILES string. ± gives the standard deviation of the averaged measurements.
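Further: End-point A600 read in BHI broth at 37 °C with 2% DMSO, inhibition computed as (1 − OD with compound plus ceftriaxone ÷ OD with ceftriaxone only) × 100.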

For this test, the system named is Listeria monocytogenes 10403S. Nature of the test: growth inhibition relative to ceftriaxone-alone control; higher = stronger potentiation of ceftriaxone growth inhibition. The note with it: 10 µM; ceftriaxone 1 ug/ml; 12 h.
For the compound `O=C1NC(=O)C(c2ccccc2Cl)=C1Nc1cccc(O)c1`, the growth inhibition was -3.8 ± 3.6%. In the case of `Cc1[nH]c(/C=C2\C(=O)Nc3ccc(S(=O)(=O)Cc4c(Cl)cccc4Cl)cc32)c(C)c1C(=O)N1CCC[C@@H]1CN1CCCC1` it was 78 ± 5.2%; in that of `Fc1ccc(-c2ncn(C3CCNCC3)c2-c2ccnc(Oc3ccccc3)n2)cc1`, -4.1 ± 5.5%.

Take `COc1ccc(COc2ccc(Cc3cnc(N)nc3N)cc2OC)cc1`: the growth inhibition came out at 63.8 ± 9.7%. In the case of `COc1cccc(-n2ncc3c(N/N=C/c4ccc(C)cc4)ncnc32)c1` it was -9.19 ± 0.67%; in that of `Fc1ccc(-c2ncn(CCCN3CCOCC3)c2-c2ccncc2)cc1`, 1.14 ± 3.2%. In the case of `Cc1cc2c(F)c(Oc3ncnn4cc(OC[C@@H](C)OC(=O)[C@H](C)N)c(C)c34)ccc2[nH]1` it was 100.2 ± 0.95%; in that of `CS(=O)(=O)CCNCc1ccc(-c2ccc3ncnc(Nc4ccc(OCc5cccc(F)c5)c(C(F)(F)F)c4)c3c2)o1`, -12.1 ± 6.9%. As for `CN1CCC(C(=O)Nc2n[nH]c3nnc(-c4ccccc4)cc23)CC1`, the figure is 17.5 ± 11%. For `CNC(=O)c1cccc(C#Cc2cncnc2Nc2ccc(OCc3cccc(F)c3)c(Cl)c2)c1`, the growth inhibition was -0.177 ± 4.2%. For `CN(C)CCOc1ccc(-c2cc(-c3ccc4c(c3)CCC4=NO)c(-c3ccncc3)o2)cc1`, the growth inhibition was 36.5 ± 39%. As for `C[C@@H](Oc1cc(-n2cnc3ccc(OCC4CCN(C)CC4)cc32)sc1C(N)=O)c1ccccc1Cl`, the figure is -2.37 ± 3%; as for `NS(=O)(=O)c1ccc(N/N=C2\C(=O)Nc3ccc(C(=O)NCc4ccncc4)cc32)cc1`, -9.46 ± 18%; as for `N#Cc1c(O)c2c(-c3ccc(-c4ccccc4O)cc3)csc2[nH]c1=O`, 40.8 ± 15%. In the case of `CC(C)(C)c1cc(NC(=O)Nc2ccc(-c3cn4c(n3)sc3cc(OCCN5CCOCC5)ccc34)cc2)no1` [Quizartinib (AC220)] it was 35.5 ± 10%.
